Results reported in the supplement of paper PMC8975748.
Structures can show the parent of a compound that is named as a salt.

System: Saccharomyces cerevisiae BY4741 SeMeCo community
Assay: z-score of subpopulation abundance vs DMSO median, subpopulation auxotrophic for U; higher = larger share of this subpopulation than in DMSO controls
Settings: 10 µM; 24 h; SM minimal medium; subpopulation (auxotrophy): U
Procedure: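 Fluorescent four-plasmid SeMeCo (self-establishing metabolically cooperating S. cerevisiae BY4741 community; plasmids pH-mRuby2, pL-mWasabi, pU-eCFP, pM-TagRFP657) was grown 24 h in minimal SM medium with each Selleck FDA-approved drug at 10 µM in 384-well plates. Cells were fixed and imaged by high-content confocal microscopy. For each auxotrophic subpopulation (and the prototroph), a z-score gives the deviation from the DMSO vehicle-control population median.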

SMILES	z-score of subpopulation abundance
CN1C(=O)COc2c(C(=O)NC3CN4CCC3CC4)cc(Cl)cc21 (stereo not given) [Azasetron HCl]	0.36
CN1[C@@H]2C[C@@H](OC(=O)[C@H](CO)c3ccccc3)C[C@H]1[C@@H]1O[C@@H]12 [Scopolamine HBr]	0.09
NCC(O)c1ccc(O)cc1 (racemic) [(+,-)-Octopamine HCl]	0.08
CN(C)[C@@H]1C(=O)C(C(N)=O)=C(O)[C@@]2(O)C(=O)C3=C(O)c4c(O)ccc(Cl)c4[C@@](C)(O)[C@H]3C[C@@H]12 [Chlortetracycline HCl]	0.25
COc1ccc2c(c1)[C@]13CCCC[C@@H]1[C@H](C2)N(C)CC3 [Dextromethorphan hydrobromide hydrate]	0.26
CCN(C)C(=O)Oc1cccc([C@H](C)N(C)C)c1 [Rivastigmine]	-0.07
C#C[C@]1(O)C=C[C@H]2[C@@H]3CCC4=CC(=O)CC[C@@H]4[C@H]3CC[C@@]21CC [Gestodene]	-0.99
CC[N+](C)(CC)CCOC(=O)C(O)(c1ccccc1)c1ccccc1 [Methylbenactyzine Bromide]	-0.09
C[CH2][Hg][S]c1ccccc1C(=O)[O-].[Na+] [Thimerosal]	-3.69
Oc1cccc2cccnc12 [8-Hydroxyquinoline]	-0.25
CN1[C@@H]2CC[C@H]1C[C@@H](OC(=O)[C@H](CO)c1ccccc1)C2 [Hyoscyamine]	0.23
CCCN1C[C@H](CSC)C[C@@H]2c3cccc4[nH]cc(c34)C[C@H]21 [Pergolide Mesylate]	-0.62
CC(NC(C)(C)C)C(=O)c1cccc(Cl)c1 (stereo not given) [Amfebutamone (Bupropion) HCl]	0.11
CNC1CC(N)C(O)C(OC2OC(CO)C(O)C3OC4(OC(C(N)CO)C(O)C(O)C4O)OC23)C1O (stereo not given) [Hygromycin B]	0.58
CC[C@H]1CN2CC[C@]3(C(=O)Nc4ccccc43)[C@@H]2C[C@@H]1/C(=C\OC)C(=O)OC [Rhynchophylline]	0.63
CC(C)(O)C(Cl)(Cl)Cl [Chlorobutanol]	0.13
N[C@@H]1C[C@H]1c1ccccc1 [Tranylcypromine (2-PCPA) HCl]	-0.01
O=[N+]([O-])C(Br)(CO)CO [Bronopol]	1.02
C[N+]1(C)[C@@H]2C[C@@H](OC(=O)[C@H](CO)c3ccccc3)C[C@H]1[C@@H]1O[C@@H]12 [Methscopolamine]	0.61
C=CC[C@]1(O)CC[C@H]2[C@@H]3CCC4=CC(=O)CCC4=C3C=C[C@@]21C [Altrenogest]	-1.52

SMILES	z-score of subpopulation abundance
COc1ccc(C(CN(C)C)C2(O)CCCCC2)cc1 (stereo not given) [Venlafaxine HCl]	-0.58
Oc1cc(Cl)ccc1Oc1ccc(Cl)cc1Cl [Triclosan]	-0.09
Cc1cc(C(C#N)c2ccc(Cl)cc2)c(Cl)cc1NC(=O)c1cc(I)cc(I)c1O (stereo not given) [Closantel]	-0.26
CN[C@@H]1[C@@H](O)[C@@H](O[C@@H]2[C@@H](O)[C@H](O[C@H]3O[C@H]([C@@H](C)O)[C@@H](O)[C@H](O)[C@H]3N)[C@@H](N)C[C@H]2N)OC[C@]1(C)O [Geneticin (G418 Sulfate)]	-0.18
COc1ccc(C(CN(C)C)C2(O)CCCCC2)cc1 (stereo not given) [Venlafaxine]	0.93
CCN1CC2(OC(=O)c3ccccc3NC(C)=O)CCC(OC)C34C1C(CC23)C1(O)CC(OC)C2CC4C1(O)C2OC (stereo not given) [Lappaconitine]	-0.25
CC[C@H]1[C@@H]2C[C@H]3[C@@H]4N(C)c5ccccc5[C@]45C[C@@H]([C@@H]2[C@H]5O)N3[C@@H]1O [Ajmaline]	0.29
CC(=O)O[C@H]1C[C@@H]2CC[C@@H]3[C@H](CC[C@@]4(C)[C@H]3C[C@H]([N+]3(C)CCCCC3)[C@@H]4OC(C)=O)[C@@]2(C)C[C@@H]1[N+]1(C)CCCCC1 [Pancuronium dibromide]	0.25
COc1ccc2[nH]cc(CCN)c2c1 [5-Methoxytryptamine]	1.12
CC(C)N(CCC(C(N)=O)(c1ccccc1)c1ccccn1)C(C)C (stereo not given) [Disopyramide]	-1.21
CCN(C)C(=O)Oc1cccc([C@H](C)N(C)C)c1 [Rivastigmine Tartrate]	-0.19
COc1ccc(C=O)cc1 [p-Anisaldehyde]	-0.66
COC(=O)C1=CCCN(C)C1 [Arecoline HBr]	-0.09
C=CN1CCCC1=O.II [Povidone iodine]	0.2
Cc1cc(O)ccc1Cl [Chlorocresol]	-0.59
CCN(CC)CCOC(=O)C(O)(c1ccccc1)c1ccccc1 [Benactyzine hydrochloride]	1.08
CN1[C@@H]2C[C@@H](OC(=O)[C@H](CO)c3ccccc3)C[C@H]1[C@@H]1O[C@@H]12 [Scopolamine HBr trihydrate]	0.18
NCCc1c[nH]c2ccc(O)cc12 [Serotonin HCl]	0.33
CC[C@@]1(O)C(=O)OCc2c1cc1n(c2=O)Cc2cc3ccccc3nc2-1 [Camptothecin]	-0.45
CC(C)=CCOc1c2occc2cc2ccc(=O)oc12 [Imperatorin]	0.23
